The experiment concerns the target T1, CRBN, Q96SW2.
T1 chain: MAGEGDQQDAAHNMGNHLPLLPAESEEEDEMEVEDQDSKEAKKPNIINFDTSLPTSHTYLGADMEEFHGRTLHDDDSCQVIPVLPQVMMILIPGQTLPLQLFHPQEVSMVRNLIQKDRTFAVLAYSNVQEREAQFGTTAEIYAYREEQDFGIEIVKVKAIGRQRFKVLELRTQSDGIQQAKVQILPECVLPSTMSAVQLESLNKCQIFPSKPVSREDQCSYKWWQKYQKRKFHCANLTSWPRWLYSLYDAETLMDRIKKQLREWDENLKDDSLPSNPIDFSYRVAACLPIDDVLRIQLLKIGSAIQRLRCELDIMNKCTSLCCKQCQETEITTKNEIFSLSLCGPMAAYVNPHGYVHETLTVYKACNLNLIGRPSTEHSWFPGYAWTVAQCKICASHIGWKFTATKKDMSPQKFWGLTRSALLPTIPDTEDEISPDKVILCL
As to the kind of experiment: log2 fold change of degron read counts, EGFP-low vs EGFP+ sorted cells (limma voom), compound-induced degradation; higher = more compound-induced degradation of the degron-EGFP fusion; degrons are variants of IKZF1/3 zinc finger 2; compound dose not given here. The conditions noted are these: Jurkat, 18 h.

[1] abbreviates: compound: compound 19 (5-tert-butyl-thalidomide).
Setting [2] is: compound: compound 22 (5-morpholino-thalidomide).
[3] abbreviates: compound: compound 33 (diphenyl IMiD analogue).

The values below come from the supplement of paper PMC12645437, “Orthogonal IMiD-Degron Pairs Induce Selective Protein Degradation in Cells” (ACS Chemical Biology, 2025).

Over roughly 8,300 sequences, “log2 fold change of degron read counts, EGFP-low vs EGFP+ sorted cells (limma voom), compound-induced degradation” has its median near -1.1; the highest 2% begin near 3.2. The sample as a whole holds a higher share of the highest values than the screen did.
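Note: pooled lentiviral library of zinc finger degron-EGFP fusions in mCherry-positive Jurkat cells, FACS-sorted after compound exposure, with degron abundance counted by next-generation sequencing.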

B1: 46F_47F_49P_50I_52G_53A_54G_55F_67L_, Q9UKT9 (peptide)
chain: FFCPICGAGFTQKGNLLRHIKL
As for B1, the “log2 fold change of degron read counts” value under setting [1] stood at 3.02, the “log2 fold change of degron read counts” value under setting [2] is 2.16, the “log2 fold change of degron read counts” value under setting [3] stood at 1.63 and the “log2 fold change of degron read counts” value (compound: thalidomide) was found to be 0.485.

B2: 46F_47M_49E_50V_52G_53A_54V_55F_67L_, Q9UKT9 (peptide)
chain: FMCEVCGAVFTQKGNLLRHIKL
Regarding B2, the “log2 fold change of degron read counts” value reads like this: under setting [1], -1.47; under setting [2], -0.776; under setting [3], 2.27; (compound: thalidomide) 0.961.

B3: 46F_47Y_49E_50V_52G_53A_54V_55F_67L_, Q9UKT9 (peptide)
chain: FYCEVCGAVFTQKGNLLRHIKL
With B3, the “log2 fold change of degron read counts” value by setting is: under setting [1], 3.58; under setting [2], 3.79; under setting [3], 2.82; (compound: thalidomide) 0.689.

B4: 46F_47E_49E_50V_52G_53A_54V_55F_67L_, Q9UKT9 (peptide)
chain: FECEVCGAVFTQKGNLLRHIKL
As to B4, the “log2 fold change of degron read counts” value by setting is: under setting [1], -0.492; under setting [2], -0.885; under setting [3], 1.58; (compound: thalidomide) 2.31.

B5: 46F_47V_49D_50V_52G_53A_54D_55F_67L_, Q9UKT9 (peptide)
chain: FVCDVCGADFTQKGNLLRHIKL
As to B5, the “log2 fold change of degron read counts” value by setting is: under setting [1], -2.64; under setting [2], -1.98; under setting [3], -2.16; (compound: thalidomide) -1.73.

B6: 46F_47Y_49E_50I_52G_53A_54T_55F_67L_, Q9UKT9 (peptide)
chain: FYCEICGATFTQKGNLLRHIKL
With B6, the “log2 fold change of degron read counts” value runs as follows: under setting [1], 3.58; under setting [2], 4.05; under setting [3], 2.59; (compound: thalidomide) 1.19.

B7: 46F_47T_49E_50I_52G_53A_54T_55F_67L_, Q9UKT9 (peptide)
chain: FTCEICGATFTQKGNLLRHIKL
As for B7, the “log2 fold change of degron read counts” value is, setting by setting: under setting [1], 0.577; under setting [2], 2.27; under setting [3], 2.39; (compound: thalidomide) 2.99.

B8: 46F_47F_49E_50I_52G_53A_54T_55F_67L_, Q9UKT9 (peptide)
chain: FFCEICGATFTQKGNLLRHIKL
With B8, the “log2 fold change of degron read counts” value is 3.27 under setting [1], 3.8 under setting [2], 1.79 under setting [3] and 1.49 (compound: thalidomide).

B9: 46F_47R_49E_50I_52G_53A_54T_55F_67L_, Q9UKT9 (peptide)
chain: FRCEICGATFTQKGNLLRHIKL
With B9, the “log2 fold change of degron read counts” value by setting is: under setting [1], -0.98; under setting [2], -0.654; under setting [3], 1.54; (compound: thalidomide) 1.42.

B10: 46F_47M_49E_50I_52G_53A_54T_55F_67L_, Q9UKT9 (peptide)
chain: FMCEICGATFTQKGNLLRHIKL
In the case of B10, the “log2 fold change of degron read counts” value reads like this: under setting [1], -1.21; under setting [2], -0.67; under setting [3], 2.2; (compound: thalidomide) 1.15.

B11: 46F_47S_49E_50I_52G_53A_54T_55F_67L_, Q9UKT9 (peptide)
chain: FSCEICGATFTQKGNLLRHIKL
On to B11, for which the “log2 fold change of degron read counts” value came to 2.83 under setting [1], 2.57 under setting [2], 1.79 under setting [3] and 1.36 (compound: thalidomide).

B12: 46F_47Q_49E_50I_52G_53A_54T_55F_67L_, Q9UKT9 (peptide)
chain: FQCEICGATFTQKGNLLRHIKL
For the sequence B12, the “log2 fold change of degron read counts” value reads like this: under setting [1], 0.665; under setting [2], 2.58; under setting [3], 2.4; (compound: thalidomide) 3.26.

B13: 46F_47L_49E_50I_52G_53A_54T_55F_67L_, Q9UKT9 (peptide)
chain: FLCEICGATFTQKGNLLRHIKL
For B13, the “log2 fold change of degron read counts” value by setting is: under setting [1], -1.3; under setting [2], -1.41; under setting [3], 0.852; (compound: thalidomide) 1.8.

B14: 46F_47D_49E_50I_52G_53A_54T_55F_67L_, Q9UKT9 (peptide)
chain: FDCEICGATFTQKGNLLRHIKL
Consider B14, for which the “log2 fold change of degron read counts” value reads like this: under setting [1], 1.71; under setting [2], 0.141; under setting [3], 0.186; (compound: thalidomide) 0.436.

B15: 46F_47A_49E_50I_52G_53A_54T_55F_67L_, Q9UKT9 (peptide)
chain: FACEICGATFTQKGNLLRHIKL
In the case of B15, the “log2 fold change of degron read counts” value is, setting by setting: under setting [1], 3.33; under setting [2], 2.04; under setting [3], 0.691; (compound: thalidomide) 0.374.

B16: 46F_47K_49E_50I_52G_53A_54T_55F_67L_, Q9UKT9 (peptide)
chain: FKCEICGATFTQKGNLLRHIKL
For the sequence B16, the “log2 fold change of degron read counts” value under setting [1] was -1.26, the “log2 fold change of degron read counts” value under setting [2] was -3.54, the “log2 fold change of degron read counts” value under setting [3] was -2.61 and the “log2 fold change of degron read counts” value (compound: thalidomide) was -1.06.

B17: 46F_47C_49E_50I_52G_53A_54T_55F_67L_, Q9UKT9 (peptide)
chain: FCCEICGATFTQKGNLLRHIKL
As to B17, the “log2 fold change of degron read counts” value is, setting by setting: under setting [1], 2.13; under setting [2], 2.25; under setting [3], 2.55; (compound: thalidomide) 2.33.

B18: 46L_47N_49N_50Q_52G_53F_54H_55C_67L_, Q9UKT9 (peptide)
chain: LNCNQCGFHCTQKGNLLRHIKL
B18: the “log2 fold change of degron read counts” value is, setting by setting: under setting [1], -1.47; under setting [2], -2.01; under setting [3], -1.68; (compound: thalidomide) -1.54.

B19: 46F_47G_49E_50I_52G_53R_54Q_55F_67L_, Q9UKT9 (peptide)
chain: FGCEICGRQFTQKGNLLRHIKL
In the case of B19, the “log2 fold change of degron read counts” value was -0.21 under setting [1], -0.999 under setting [2], -1.15 under setting [3] and -1.42 (compound: thalidomide).

B20: 46F_47S_49P_50I_52G_53R_54C_55F_67L_, Q9UKT9 (peptide)
chain: FSCPICGRCFTQKGNLLRHIKL
For B20, the “log2 fold change of degron read counts” value is, setting by setting: under setting [1], -0.773; under setting [2], -1.2; under setting [3], 0.835; (compound: thalidomide) -0.39.

B21: 46F_47Y_49D_50Q_52G_53A_54F_55F_67L_, Q9UKT9 (peptide)
chain: FYCDQCGAFFTQKGNLLRHIKL
Consider B21, for which the “log2 fold change of degron read counts” value is, setting by setting: under setting [1], -0.965; under setting [2], -1.17; under setting [3], -1.35; (compound: thalidomide) -2.48.

B22: 46F_47L_49E_50I_52G_53R_54I_55F_67L_, Q9UKT9 (peptide)
chain: FLCEICGRIFTQKGNLLRHIKL
On to B22, for which the “log2 fold change of degron read counts” value is -1.35 under setting [1], -1.7 under setting [2], -0.45 under setting [3] and -0.0614 (compound: thalidomide).

B23: 46F_47R_49N_50Q_52G_53A_54V_55F_67L_, Q9UKT9 (peptide)
chain: FRCNQCGAVFTQKGNLLRHIKL
As for B23, the “log2 fold change of degron read counts” value is -2.12 under setting [1], -2.1 under setting [2], -1.19 under setting [3] and -1.75 (compound: thalidomide).

B24: 46F_47L_49E_50I_52G_53R_54N_55F_67L_, Q9UKT9 (peptide)
chain: FLCEICGRNFTQKGNLLRHIKL
On to B24, for which the “log2 fold change of degron read counts” value runs as follows: under setting [1], -2.29; under setting [2], -2.99; under setting [3], -1.84; (compound: thalidomide) -0.409.

B25: 46F_47V_49N_50V_52G_53A_54H_55F_67L_, Q9UKT9 (peptide)
chain: FVCNVCGAHFTQKGNLLRHIKL
Consider B25, for which the “log2 fold change of degron read counts” value was -1.72 under setting [1], -0.867 under setting [2], 0.0144 under setting [3] and -0.327 (compound: thalidomide).

B26: 46F_47A_49P_50Q_52G_53A_54K_55F_67L_, Q9UKT9 (peptide)
chain: FACPQCGAKFTQKGNLLRHIKL
On to B26, for which the “log2 fold change of degron read counts” value was 1.62 under setting [1], -1.34 under setting [2], -2.13 under setting [3] and -1.03 (compound: thalidomide).

B27: 46F_47E_49P_50I_52G_53H_54A_55F_67L_, Q9UKT9 (peptide)
chain: FECPICGHAFTQKGNLLRHIKL
With B27, the “log2 fold change of degron read counts” value is -2.37 under setting [1], -2.63 under setting [2], -1.62 under setting [3] and -1.53 (compound: thalidomide).

B28: 46F_47S_49N_50I_52G_53A_54G_55F_67L_, Q9UKT9 (peptide)
chain: FSCNICGAGFTQKGNLLRHIKL
Consider B28, for which the “log2 fold change of degron read counts” value reads like this: under setting [1], 1.15; under setting [2], 0.769; under setting [3], 0.918; (compound: thalidomide) 0.088.
